These results are taken from PubChem BioAssay AID1903 (Southern Research Specialized Biocontainment Screening …, 2009).

Values joined by “and” are separate entries in the source; they are usually repeats but may differ in a detail not shown here. Identical values can stand only once. In all, about 310,000 compounds went through this assay and about 1,200 (0.39%) were called active. A selection follows. Potency and affinity values are given separately. Values without a mark were called inactive. How the calls were made is not given here.

Chain of Large T antigen (Simian virus 40) (P03070 whole entry, looked up): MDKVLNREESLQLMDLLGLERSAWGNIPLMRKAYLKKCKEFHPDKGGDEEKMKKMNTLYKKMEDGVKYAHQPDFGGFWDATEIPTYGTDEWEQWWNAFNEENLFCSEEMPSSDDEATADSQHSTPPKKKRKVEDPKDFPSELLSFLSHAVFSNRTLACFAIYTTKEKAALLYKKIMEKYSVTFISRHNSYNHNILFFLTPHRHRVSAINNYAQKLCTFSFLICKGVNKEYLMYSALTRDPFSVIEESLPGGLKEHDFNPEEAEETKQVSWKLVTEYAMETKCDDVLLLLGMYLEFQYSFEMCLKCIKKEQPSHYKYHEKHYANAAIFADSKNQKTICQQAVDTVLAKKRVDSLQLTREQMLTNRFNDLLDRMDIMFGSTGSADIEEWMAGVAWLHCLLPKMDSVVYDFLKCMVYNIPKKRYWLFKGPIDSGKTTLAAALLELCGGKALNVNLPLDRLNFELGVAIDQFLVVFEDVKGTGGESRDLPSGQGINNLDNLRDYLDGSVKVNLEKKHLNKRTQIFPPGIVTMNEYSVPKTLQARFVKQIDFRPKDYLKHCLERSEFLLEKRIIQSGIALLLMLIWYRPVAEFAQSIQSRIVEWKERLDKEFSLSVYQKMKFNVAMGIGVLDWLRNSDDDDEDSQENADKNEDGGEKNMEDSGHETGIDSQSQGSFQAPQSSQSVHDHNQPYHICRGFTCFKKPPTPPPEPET

The assay has as its target Large T antigen (Simian virus 40) (UniProt P03070). The experiment in a line: TAg ATPase/helicase activity blockers – biochemical (AID 1903). Particulars: SV40 large T antigen ATPase/helicase inhibition assay; at 20 µM; hits give high values.
Take `CC(CCc1ccc(O)cc1)NC1C2CC3CC(C2)CC1C3` (stereo unspecified): the inhibition (commonly the relative decrease from the control value, in per cent) was 2.61%.

As for `Cc1ccc(NC(=O)c2cc3ccccc3cc2O)cc1`, the inhibition was 0.83%.

Consider `CCOC(=O)c1nn(-c2ccc3ccccc3c2)cc1O`, for which the inhibition is 27.5%.

`Cc1ccc(/C=C2\NC(=S)NC2=O)cc1[N+](=O)[O-]`: the inhibition is 10.5%.

Take `CN(C)c1ccc(/C=N/NC(N)=S)cc1[N+](=O)[O-]`: the inhibition was 3.04%.

In the case of `CC(C)OP(=O)(OC(C)C)C(C)NC(=O)Cc1ccccc1` (stereo unspecified), the inhibition is 8.79%.

Consider `Cc1ccn2cc(-c3ccc(Br)cc3)nc2c1`, for which the inhibition is 8.41%.

As for `Brc1ccc(-c2cn3ccccc3n2)cc1`, the inhibition was 9.2%.

On to `CC(=O)Nc1cccc(-c2cn3ccc(C)cc3n2)c1`, for which the inhibition was 11.2%.

As to `Fc1ccc(-c2cn3ccccc3n2)cc1`, the inhibition is 0.64%.

For the compound `Cc1noc(C)c1C(=O)Nc1c(F)cc(F)cc1Br`, the inhibition was 0.97%.

Regarding `COc1cc(/C=C/C(=O)OCC(=O)NCc2ccco2)ccc1OC(F)F`, the inhibition was 8.29%.

As to `COc1ccc(CSc2nnc(-c3ccncc3)n2C)cc1F`, the inhibition was 3.25%.

Consider `O=S(=O)(Nc1ccc(Br)cc1)c1cccc2cccnc12`, for which the inhibition is 11.5%.

As for `CNS(=O)(=O)c1cccc2cccnc12`, the inhibition is -1.68%.

Take `NS(=O)(=O)c1cccc2cccnc12`: the inhibition was 10.6% and 4.71%.

Take `O=S(=O)(Nc1ccc(Cl)cc1)c1cccc2cccnc12`: the inhibition is 7.28%.

With `COc1cccc2c1O/C(=N\O)C(C(=O)Nc1ccc(C)cc1)C2` (stereo unspecified), the inhibition is 8.2%.

As for `S=C(c1ccc(Br)cc1)N1CCCC1`, the inhibition is 6.77%.

With `COc1cccc(/C=N/NC(=O)c2ccoc2C)c1O`, the inhibition was 9.61%.

Take `COc1ccc(/C=N/NC(=O)c2ccoc2C)cc1OC`: the inhibition was 6.94%.

For `CCn1c(C)nc2cc(C(=O)N/N=C/c3ccc(OC)cc3)ccc21`, the inhibition is 29.8%.

`COc1cc(/C=N/NC(=O)c2ccc3c(c2)OCCO3)c(Br)c(Br)c1O`: the inhibition is 29.5%.

In the case of `CCn1c(C)nc2cc(C(=O)N/N=C/c3cccc(OC)c3O)ccc21`, the inhibition is 6.05%.

Turning to `COc1cc(/C=N/NC(=O)c2ccc3c(c2)OCO3)ccc1O`, the inhibition was -30%.

As to `CCOc1ccc(/C=N/NC(=O)c2ccoc2C)cc1OC`, the inhibition is -2.86%.

Turning to `COc1cc(/C=N/NC(=O)c2ccoc2C)ccc1O`, the inhibition was 18%.

`CCCCN(C)CCN1C(=O)C2C(C(=O)Nc3ccc(OC)cc3)C3C=CC2(O3)C1C(=O)NC1CCCCC1` (stereo unspecified): the inhibition was 1.82%.

As to `Cc1cccc(NC(=O)CSc2ccc3nnc(-c4cccnc4)n3n2)c1`, the inhibition is 6.51%.

On to `COC(=O)c1ccc(S(=O)(=O)NNC(=O)COc2ccc(C)cc2)cc1`, for which the inhibition was 6.42%.

For `Cc1c(Nc2cc(N3CCCCCC3)c3nonc3c2[N+](=O)[O-])c(=O)n(-c2ccccc2)n1C`, the inhibition was 3.53%.

Consider `CC1=C(C(=O)Nc2ccccc2)C(c2ccc(O)cc2)N2C(=O)CSC2=N1` (stereo unspecified), for which the inhibition is 3.32%.

`Cc1nn(-c2ccccc2)c(C)c1C(=O)OCC(=O)N1CC(=O)Nc2ccccc21`: the inhibition was 10.3%.

Turning to `Cc1ccc2c(C)c(C(=O)N(Cc3ccc(F)cc3)C3CCS(=O)(=O)C3)oc2c1` (stereo unspecified), the inhibition was 7.21%.

As to `O=C1CCCN1CCCNc1ncccc1[N+](=O)[O-]`, the inhibition is 1.65%.

For `CCC(C)(O)c1[nH]c2ccc(C(=O)OC)cc2c1C` (stereo unspecified), the inhibition was 2.01%.

As to `CCCCC(CC)C1OCC(C[N+]2(C)CCOCC2)O1` (stereo unspecified), the inhibition is 19.1%.

Consider `Cc1occc1C(=O)N/N=C/C=C/c1ccccc1`, for which the inhibition was 24.7%.

With `COc1ccc(/C=N/NC(=O)c2cccnc2)cc1O`, the inhibition was 23.7%.

`COc1ccc(/C=N/NC(=O)c2ccc(C)nc2)cc1O`: the inhibition was 33.4%.

Turning to `Cc1occc1C(=O)N/N=C/c1ccc(N(C)C)cc1`, the inhibition was 21.7%.

On to `CCN(CC)CC(=O)c1c(N)n(Cc2ccccc2)c(=O)n(C)c1=O`, for which the inhibition was 6.97%.

Regarding `Cc1ccc(OCCNCC(O)COc2ccccc2)cc1` (stereo unspecified), the inhibition is 6.77%.

Regarding `CC(=O)Nc1cc(-c2ccccc2)ccc1O`, the inhibition is 26.7%.

For `CC(=O)/C=C(\C)Nc1ccccc1O`, the inhibition is 21.1%.

As for `CC(=O)c1ccc(N2C(=NC(=O)C3CCCCC3)SC3CS(=O)(=O)CC32)cc1` (stereo unspecified), the inhibition was 14.9%.

`Cc1cc(C(=O)CN2C(=O)NC(Cc3c[nH]c4ccccc34)C2=O)c(C)n1C` (stereo unspecified): the inhibition was -1.66%.

In the case of `Cc1cs/c(=N\N=C\c2ccccc2)n1Cc1ccco1`, the inhibition was 2.6%.

On to `CC(C)=N/N=c1\scc(C)n1Cc1ccco1`, for which the inhibition is 9.97%.

For `O=C(O)c1ccccc1O`, the inhibition is 13.6%.

In the case of `O=C(O)c1cccc(O)c1O`, the inhibition is 13%.

Consider `Nc1ccc(N)c(C(=O)O)c1`, for which the inhibition was 12.3%.

In the case of `Nc1ccc(C(=O)O)c(O)c1`, the inhibition is 2.41% and 26.8% and 24.4%.

On to `O=C(OCc1nnc(-c2ccccc2)o1)C1CC(=O)N(c2ccccc2)C1` (stereo unspecified), for which the inhibition was 4.63%.

Consider `COc1ccc(CCNCC(=O)Nc2ccccc2C(F)(F)F)cc1`, for which the inhibition is 4.81%.

With `CCCCc1nnc(NC(=O)C2CCN(c3ncnc4sc(C)c(C)c34)CC2)s1`, the inhibition is 6.43%.

As for `Cc1ccc(-n2nc3c(=O)n(CC(=O)NCc4ccccc4Cl)nc(C)c3c2C)cc1`, the inhibition is 10.3%.

Take `CCOC(=O)C1=C(O)/C(=C\c2cc(C)n(-c3ccccc3F)c2C)N=C1C`: the inhibition was 5.39%.

In the case of `O=C(NCc1cccs1)C1CCCN1C(=O)Nc1ccc(F)cc1` (stereo unspecified), the inhibition was 12.8%.

Consider `O=C(c1ccc(S(=O)(=O)Nc2ccccc2)cc1)N1CCCC(C(F)(F)F)C1` (stereo unspecified), for which the inhibition was 11.1%.

For the compound `CCNC(=O)O/N=C(\C)c1sc(-c2ccc(Cl)cc2)nc1C`, the inhibition is 1.49%.

For `COc1cc(/C=C2/C(=O)CNC2=O)ccc1O`, the inhibition is 37.6%.

Consider `CN=C1S/C(=C\c2ccc(O)c(Br)c2)C(=O)N1C`, for which the inhibition is 28.8%.

Turning to `CN=C1S/C(=C\c2ccc(OCC(=O)OC)c(OC)c2)C(=O)N1C`, the inhibition is 3.67%.

Regarding `COc1cc(/C=C2\CCC/C(=C\c3ccc(O)c(OC)c3)C2=O)ccc1O`, the inhibition was 9.57%.

For `CCOc1cc(/C=C2/NC(=O)N(CC(=O)Nc3cccc(C)c3)C2=O)ccc1O`, the inhibition was 12.6%.

For the compound `CCOc1cc(/C=C2/NC(=O)N(CC(=O)OC)C2=O)ccc1OC`, the inhibition is 31.1%.

In the case of `COc1cc(/C=C2/SC(=S)N(c3c(C)n(C)n(-c4ccccc4)c3=O)C2=O)ccc1O`, the inhibition was 27%.

As to `CCOc1cccc(/C=C2\NC(=S)N(c3ccccc3)C2=O)c1O`, the inhibition was 18.7%.

As for `O=C(O)C1CC(=O)N(Cc2ccc(F)cc2)C1` (stereo unspecified), the inhibition is 0.55%.

Regarding `COc1ccc(NC(=O)CCNC(C)=O)cc1NS(=O)(=O)c1ccc(F)cc1`, the inhibition was 3.53%.

For `CCc1ccccc1NC(=O)CNC(=O)CCc1nc2sc3c(c2c(=O)[nH]1)CCCC3`, the inhibition is 24.8%.

In the case of `Cc1cccc(C)c1N=Nc1c(C)cc(O)cc1C`, the inhibition is 12.6%.

With `Cc1ccccc1C1N(c2nccs2)C(=O)C2CCCN21` (stereo unspecified), the inhibition is 12.4%.

Regarding `CCN(c1ccccc1)S(=O)(=O)c1cc(CN2C(=O)c3cccnc3C2=O)ccc1OC`, the inhibition is 13.8%.

In the case of `Cc1ccc(CNC(=O)/C=C/c2ccc(S(=O)(=O)N3CCOCC3)cc2)cc1`, the inhibition is 3.26%.

Consider `NS(=O)(=O)c1cc(C(=O)OCC(=O)c2ccccc2)c(Cl)cc1Cl`, for which the inhibition is 2.42%.

With `NCCCC[C@H](NC(=O)C1CCNCC1)c1nnc([C@@H](N)Cc2ccc(O)cc2)o1`, the inhibition is 2.89%.

For `COc1ccc(N=C2NC(=O)/C(=C/c3ccc(O)c(OC)c3)S2)cc1`, the inhibition is 28.3%.

On to `COc1cc(/C=C2\C(=O)N(C)C(=S)N2C)ccc1O`, for which the inhibition was 17.2%.

Turning to `COc1cc(C=C2C(=O)c3ccccc3C2=O)cc(OC)c1OC`, the inhibition is 6.63%.

With `COc1ccc(C=C2C(=O)c3ccccc3C2=O)cc1O`, the inhibition was 36.2%.

As for `COc1cc(/C=C2/SC(=Nc3ccc(O)cc3)NC2=O)ccc1O`, the inhibition was 37.7%.

As for `COC(=O)C1=C(C)N(CCc2ccccc2)C(=O)/C1=C\c1ccco1`, the inhibition is 10.5%.

In the case of `O=C1N/C(=C/c2ccco2)C(=O)N1Cc1ccccc1F`, the inhibition was 11.4%.

With `COc1cc(/C=C2\NC(=S)N(C)C2=O)ccc1OCc1ccccc1F`, the inhibition was 15.8%.

For `Cc1ccc(NC(=O)C2CCCN(c3nccc(C)n3)C2)c(C)c1` (stereo unspecified), the inhibition is 4.92%.

In the case of `Cc1sc2nc(CSCC(=O)Nc3c(F)cccc3F)[nH]c(=O)c2c1C`, the inhibition was 6.91%.

As for `COc1ccc(C(=O)Nn2c(C)nc3ccccc3c2=O)cc1OC`, the inhibition is -1.86%.

`Cc1ccc(NC(=O)CSc2ccc3nnc(CCNC(=O)c4ccccc4)n3n2)c(C)c1`: the inhibition is 9.38%.

As to `O=C(c1ccccc1F)N1CCN(C2CCC(c3ccccc3)CC2)CC1` (stereo unspecified), the inhibition is 18.6%.

In the case of `CC(C)(C)C(=O)NC(=O)Nc1ccccc1C(F)(F)F`, the inhibition is 2.7%.

Consider `COC(=O)c1ccc(NC(=O)C2CCCN(S(C)(=O)=O)C2)cc1` (stereo unspecified), for which the inhibition was 3.57%.

For `C=CCCN(C1CCCC1)S(=O)(=O)c1ccccc1Br`, the inhibition is 10.4%.

Regarding `O=C(Nc1nc2ccc(Cl)cc2s1)[C@@H]1CCCN1C(=O)c1cccs1`, the inhibition is -3.98%.

Turning to `CCOc1cc(/C=C2\C(=O)N(CCc3ccc(OC)c(OC)c3)C(C)=C2C(=O)OC)ccc1O`, the inhibition was 22.8%.

In the case of `Cc1c(N2C(=O)/C(=C\c3cccc4ccccc34)SC2=S)c(=O)n(-c2ccccc2)n1C`, the inhibition is 9.9%.

As to `CCOC(=O)C1=C(C)N(c2ccc(OC)cc2)C(=O)/C1=C\c1ccc(O)c(OCC)c1`, the inhibition is 28.2%.

On to `COC(=O)C1=C(C)N(Cc2ccc(C)cc2)C(=O)/C1=C\c1ccc(O)c(OC)c1`, for which the inhibition was 11.5%.

`CCOC(=O)C1=C(C)N(c2ccc(C)cc2)C(=O)/C1=C\c1ccc(O)c(OC)c1`: the inhibition is 33.5%.

In the case of `Cc1c(N2C(=O)/C(=C/c3ccccc3)SC2=S)c(=O)n(-c2ccccc2)n1C`, the inhibition was 14.5%.
